Molecules are shown by their SMILES. Results filed as inconclusive are left out. Where a call stands in place of a potency, no number is given. Unmarked numbers belong to inactive results. The source made the active and inactive calls. Calls come from the whole dose curve.

The target in the test is Beta-2 adrenergic receptor (Homo sapiens) (UniProt P07550). Kind of test: Adrenergic beta2 receptor (ADRB2) small molecule agonists, cell-based qHTS assay (AID 1963593).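 Note: CHO cells stably overexpressing human ADRB2.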 In a few lines: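 CHO cells stably over-expressing ADRB2 were plated overnight at 37C, then dosed with compounds plus a stimulation mix containing 100uM IBMX and 25uM Ro-20-1724 for 0.5hr at room temperature. cAMP was measured by HTRF competition, 1hr.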
Sequence of Beta-2 adrenergic receptor (Homo sapiens) (P07550 whole entry, looked up): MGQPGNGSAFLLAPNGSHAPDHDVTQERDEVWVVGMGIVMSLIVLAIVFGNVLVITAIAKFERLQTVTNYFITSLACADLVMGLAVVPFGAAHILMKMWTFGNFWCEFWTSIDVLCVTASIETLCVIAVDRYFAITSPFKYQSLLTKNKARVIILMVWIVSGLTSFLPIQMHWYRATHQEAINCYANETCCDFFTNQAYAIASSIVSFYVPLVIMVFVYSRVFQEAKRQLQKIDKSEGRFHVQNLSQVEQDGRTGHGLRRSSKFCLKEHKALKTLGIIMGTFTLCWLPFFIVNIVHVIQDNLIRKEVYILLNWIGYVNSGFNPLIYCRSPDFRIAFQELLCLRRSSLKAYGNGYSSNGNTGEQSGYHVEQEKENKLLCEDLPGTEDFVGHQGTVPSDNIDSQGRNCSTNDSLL

Turning to `CO[C@@H]1[C@H](OC(=O)/C=C/C=C/C=C/C=C/C(=O)O)CC[C@]2(CO2)[C@H]1[C@@]1(C)O[C@@H]1CC=C(C)C`, the Potency result is “inactive”.
Turning to `CC(C)COC(=O)c1ccccc1`, the Potency entry is “inactive”.
Same read-out and setting: as for `C[C@H]1O[C@H](O[C@H]2[C@H](O)[C@@H](O)[C@@H](O[C@H]3[C@H](O)[C@@H](O)[C@H](O)O[C@@H]3CO)O[C@@H]2CO)[C@H](O)[C@@H](O)[C@@H]1N[C@H]1C=C(CO)[C@@H](O)[C@H](O)[C@H]1O`, the entry is “inactive”; as for `CCN(CC)CCOC(=O)C1(c2ccccc2)CCCC1`, “inactive”; as for `O=C(NCCO[N+](=O)[O-])c1cccnc1`, “inactive”.
On the same count and under the same terms, as for `O=P(O)(O)OCC(O)CO` (stereo not given), the entry is “inactive”.
As for `CCN(CCO)CCCC(C)Nc1ccnc2cc(Cl)ccc12` (stereo not given), the activation is 0.519% [at 8.39 µM].
With `O=C(c1ccc(F)cc1)C1CCN(CCn2c(=O)[nH]c3ccccc3c2=O)CC1`, the Potency result is “inactive”.
Turning to `Cc1ccccc1C#N`, the Potency result was “inactive”.
Consider `C=C1CC[C@H]2O[C@]2(C)CC[C@@H]2[C@@H]1CC2(C)C`, for which the Potency entry was “inactive”.
On the same count and under the same terms, as for `CCCCCCCCCCCCCC(=O)OCC`, the entry is “inactive”.
For `CCCCCCCCCCCCCc1ccccc1`, the Potency result is “inactive”.
`CCCCCCCCCCCC[N+](C)(C)CC(=O)[O-]`: the Potency entry was “inactive”.
On to `CC(=O)OC1CCCCC1C(C)(C)C` (stereo not given), for which the Potency entry is “inactive”.
With `CCC(=O)C(=O)CC`, the Potency entry is “inactive”.
On to `CC(=O)CC(c1ccc([N+](=O)[O-])cc1)c1c(O)c2ccccc2oc1=O` (stereo not given), for which the Potency entry is “inactive”.
Take `CCN(CC)CCOc1ccc(C(O)(Cc2ccc(Cl)cc2)c2ccc(C)cc2)cc1` (stereo not given): the Potency entry was “inactive”.
Consider `Cc1ccc2nc(N)[nH]c(=O)c2c1Sc1ccncc1`, for which the Potency result is “inactive”.
With `Cc1ccc2oc(CN(Cc3ccccc3)C(=O)Nc3c(F)cc(F)cc3F)c(-c3ccc(Cl)cc3)c2c1`, the Potency entry is “inactive”.
In the case of `O=C(O)CCNC(=O)c1ccccc1`, the Potency result is “inactive”.
The same measure, in the same setting: as for `C[C@@H]1C[C@H]2[C@@H]3CCC4=CC(=O)C=C[C@]4(C)[C@@]3(F)[C@@H](O)C[C@]2(C)[C@H]1C(=O)CO`, the entry is “inactive”; as for `CCCCCCCCCCCCCCCCOP(=O)([O-])OCC[N+](C)(C)C`, “inactive”; as for `CC(=O)C(C)=O`, “inactive”.
For `CCOC(=O)C1CC(=O)C(=C(O)C2CC2)C(=O)C1` (stereo not given), the Potency entry was “inactive”.
`CN1CCN(CC(=O)N2c3ccccc3C(=O)Nc3cccnc32)CC1`: the activation was -0.465% [at 8.39 µM].
Take `CCN1CCCC1CNC(=O)c1cc(S(N)(=O)=O)ccc1OC` (stereo not given): the Potency result was “inactive”.
For the molecule `CCCCCCCC/C=C\CCCCCCCC(=O)OC[C@@H](O)[C@H]1OC[C@H](O)[C@H]1O`, the Potency entry was “inactive”.
On the same count and under the same terms, as for `N#Cc1c(F)cccc1F`, the entry is “inactive”; as for `Cc1cc(C)c(O)c(C(C)(C)C)c1`, “inactive”.
Take `COc1ccc(OC)c(N=Nc2c(O)ccc3ccccc23)c1`: the Potency entry is “inactive”.
For `CCN(CC)CCOCCOC(=O)C1(c2ccccc2)CCCC1`, the Potency entry was “inactive”.
Take `O=C1c2ccccc2S(=O)(=O)N1CCCCN1CCN(c2ncccn2)CC1`: the Potency result is “inactive”.
Still for that read-out and setting: under `CC[C@H]1OC(=O)[C@H](C)[C@@H](O[C@H]2C[C@@](C)(OC)[C@@H](O)[C@H](C)O2)[C@H](C)[C@@H](O[C@@H]2O[C@H](C)C[C@H](N(C)C)[C@H]2O)[C@](C)(O)C[C@@H](C)C(=O)[C@H](C)[C@@H](O)[C@]1(C)O` stands “inactive”; under `Nc1ccc(S(=O)(=O)Nc2ccccn2)cc1`, “inactive”; under `Cc1cc(C(C)(C)C)c(O)c(C)c1CC1=NCCN1`, “inactive”.
As to `C[C@]12C=CC(=O)C=C1[C@@H](F)C[C@@H]1[C@@H]2[C@@H](O)C[C@@]2(C)[C@H]1CC[C@]2(O)C(=O)CO`, the Potency result is “inactive”.
Take `CC(C)(O)c1coc(S(=O)(=O)NC(=O)Nc2c3c(cc4c2CCC4)CCC3)c1`: the Potency entry was “inactive”.
Consider `Cc1cc(C(C)(C)C)c(O)c(C)c1Cn1c(=O)n(Cc2c(C)cc(C(C)(C)C)c(O)c2C)c(=O)n(Cc2c(C)cc(C(C)(C)C)c(O)c2C)c1=O`, for which the Potency result is “inactive”.
As for `COc1ccccc1Oc1c(NS(=O)(=O)c2ccc(C(C)(C)C)cc2)nc(-c2ncccn2)nc1OCCO`, the Potency result was “inactive”.
The same measure, in the same setting: under `NC(=O)Nc1ccc(Cl)c(Cl)c1` stands “inactive”; under `CCC(C)c1nccnc1OC` (stereo not given), “inactive”.
In the case of `O=C(O)CCCCCCC(=O)O`, the Potency result was “inactive”.
In the case of `CCOC(=O)C(Br)c1ccccc1` (stereo not given), the Potency entry is “inactive”.
Regarding `CC(=O)OCC(C)C`, the Potency entry was “inactive”.
Take `O=C(O)Cc1sc(-c2ccccc2)nc1-c1ccc(Cl)cc1`: the Potency result is “inactive”.
